Experimental findings from PubChem BioAssay are described below.

A short description of test [1]: Wnt pathway potentiators raising nuclear beta-catenin – imaging, WNT3A-conditioned medium, mouse C2C12, NPC library, primary screen (AID 1117326; in the data active = nuclear beta-catenin stimulation mostly above about 4.2%, no sharp cut-off; inactive = mostly below about 10%). The note with it: stronger effect = higher value.
Test [2] can be described thus: stimulators of insulin release from INS-1E, primary screen, cell-based, 5 mM glucose, NPC library (AID 1117329;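 active = compound raises insulin release from rat beta cells at 5 mM glucose, no numeric limit stated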). The note with it: rat INS-1E insulin secretion, at 10 µM, stronger effect = higher value.
Test [3] can be described thus: growth inhibition of GSK3B-pretreated HCT116 cells – cell-based, CellTiter-Glo, 0.2 to 20 µM (AID 1117336;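 active = compounds lowering colon cancer cell viability after pretreatment blocking the GSK3B kinase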). Particulars: HCT116 viability after GSK3B inhibitor, at 20 µM, stronger effect = higher value. (In general: In ATP-based viability assays light output follows the ATP content of the culture.)
Test [4] in a line: inhibition of endothelial tube formation, primary screen, imaging, VEGF stimulated, CD31 staining, tube area, NPC library (AID 1117340;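 active = compound that reduces growth-factor-driven endothelial tube area in a mixed cell culture, no cutoff stated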). Particulars: VEGF-stimulated ADSC/ECFC co-culture, at 10 µM, stronger effect = higher value.
Test [5] can be described thus: GLP1 release stimulators, primary, NCI-H716, NPC library (AID 1117341;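 active = compound raises GLP1 secretion from the human gut endocrine cells, with no numeric limit stated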). The note with it: NCI-H716 cells, at 10 µM, stronger effect = higher value.
Test [6] is described as follows: HCT116 colon cancer cell growth inhibition, primary screen, CellTiter-Glo luminescence, NPC library (AID 1117342;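 active = compounds that lower survival of HCT116 colon cancer cells in the luminescence readout, no numeric limit stated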). The note with it: at 20 µM (top of the series).
Test [7] is described as follows: reduced SW480 viability measured with CellTiter-Glo, NPC library, primary (AID 1117343;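 active = compounds that lower viability of the colon cancer cells in the luminescence readout, with no numeric limit stated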). Particulars: CellTiter-Glo luminescence; at 20 µM (top of the series).
A short description of test [8]: NPC library primary testing for decreased DLD-1 cell viability via CellTiter-Glo (AID 1117346;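 active = compounds that lower survival of DLD-1 colon cancer cells in the luminescence readout, no cutoff given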). Particulars: DLD-1 viability, CellTiter-Glo luminescence; at 20 µM (top of the series).
Test [9] has as its target 6-phosphogluconate dehydrogenase, decarboxylating (Homo sapiens) (UniProt P52209). Put plainly: inhibition of human phosphogluconate dehydrogenase – biochemical, recombinant enzyme, NADPH absorbance, primary screen (AID 1159550;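 active = at least 20% inhibition of 6-phosphogluconate dehydrogenase activity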). The note with it: recombinant 6PGD, NADPH absorbance 341 nm; at 10 µM; stronger effect = higher value.
Test [10] is described as follows: modulation of C. elegans fzo-1 (AID 1259413; call rule not given here;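 note: fzo-1 mutant C. elegans worms in liquid wells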). The note with it: C. elegans fzo-1 modulator screen, mean read-out; stronger effect = higher value.
Test [11] is described as follows: EMT-state selective cytotoxicity in co-culture – imaging, PC-3E GFP, TEM4-18 mCherry, primary screen (AID 1345086;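 active = compounds killing one labelled cell type while sparing the other, by normalised counts and ratio limits, not self-fluorescent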;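 for all read-outs here: cells exposed to compound for 72 h before imaging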;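 for red/green cell ratio (normalised): normalised mesenchymal count divided by normalised epithelial count so high means epithelial killing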). Particulars: PC-3E GFP / TEM4-18 mCherry co-culture, imaging cell counts, at 1 µM; for red/green cell ratio (normalised): actives lie on both sides, counts scaled to control wells, 1 = unselective.
Test [12] can be described thus: MELAS cybrid and Rieske KO viability enhancers – cell-based, MELAS cybrids, Rieske KO mouse fibroblasts, CellTiter-Glo, primary screen (AID 1508586;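 active = mean z-score across replicates of 1.96 or higher in either the MELAS or the Rieske mutant cell line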;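 note: z relative to plate mean and SD of compound and empty wells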). Particulars: low glucose.
The target of test [13] is NAD(+) hydrolase SARM1 (Homo sapiens) (UniProt Q6SZW1). Put plainly: blocking NAD cleavage by SARM1 SAM-TIR – cell lysate, NAD-Glo luminescence (AID 1508614;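 active = compound whose remaining NAD level is above about 45 nM, limit read from the data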;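 note: higher remaining NAD means stronger inhibition of SARM1 NADase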). The note with it: SAM-TIR HEK293T lysate NADase, at 1 µM, stronger effect = higher value.
Chain of NAD(+) hydrolase SARM1 (Homo sapiens) (Q6SZW1 whole entry, looked up, the tested form may be a part): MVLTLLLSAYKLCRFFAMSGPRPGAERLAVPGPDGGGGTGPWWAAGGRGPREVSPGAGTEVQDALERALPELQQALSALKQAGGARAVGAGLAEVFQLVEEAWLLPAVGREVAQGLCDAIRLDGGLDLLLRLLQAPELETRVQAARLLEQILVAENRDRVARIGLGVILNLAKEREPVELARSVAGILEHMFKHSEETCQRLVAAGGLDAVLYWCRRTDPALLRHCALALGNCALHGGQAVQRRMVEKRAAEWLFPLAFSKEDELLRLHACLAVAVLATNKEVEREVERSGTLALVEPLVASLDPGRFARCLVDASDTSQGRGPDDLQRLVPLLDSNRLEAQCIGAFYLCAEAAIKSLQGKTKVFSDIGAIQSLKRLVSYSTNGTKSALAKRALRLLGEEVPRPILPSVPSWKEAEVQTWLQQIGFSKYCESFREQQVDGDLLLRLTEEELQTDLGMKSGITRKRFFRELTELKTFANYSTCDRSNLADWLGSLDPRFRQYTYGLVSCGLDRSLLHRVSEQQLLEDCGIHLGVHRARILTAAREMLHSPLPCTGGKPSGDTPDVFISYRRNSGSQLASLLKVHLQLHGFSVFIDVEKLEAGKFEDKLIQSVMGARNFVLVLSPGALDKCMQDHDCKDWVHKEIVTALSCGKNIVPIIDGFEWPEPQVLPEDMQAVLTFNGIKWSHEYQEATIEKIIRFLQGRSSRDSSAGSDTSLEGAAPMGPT
The target in test [14] is Mitogen-activated protein kinase 7 (Homo sapiens) (UniProt Q13164). As to the kind of experiment: Gal4-ERK5 driven luciferase induction – cell-based, HTS, primary screen (AID 1508626;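 active = luciferase signal above three times the same-plate solvent-only control wells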;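 note: luciferase driven by Gal4-ERK5 fusion binding five Gal4 sites before minimal TATA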). Particulars: HeLa Gal4-ERK5 transactivation, 18 h, at 5 µM, stronger effect = higher value.
Chain of Mitogen-activated protein kinase 7 (Homo sapiens) (Q13164 whole entry, looked up, the tested form may be a part): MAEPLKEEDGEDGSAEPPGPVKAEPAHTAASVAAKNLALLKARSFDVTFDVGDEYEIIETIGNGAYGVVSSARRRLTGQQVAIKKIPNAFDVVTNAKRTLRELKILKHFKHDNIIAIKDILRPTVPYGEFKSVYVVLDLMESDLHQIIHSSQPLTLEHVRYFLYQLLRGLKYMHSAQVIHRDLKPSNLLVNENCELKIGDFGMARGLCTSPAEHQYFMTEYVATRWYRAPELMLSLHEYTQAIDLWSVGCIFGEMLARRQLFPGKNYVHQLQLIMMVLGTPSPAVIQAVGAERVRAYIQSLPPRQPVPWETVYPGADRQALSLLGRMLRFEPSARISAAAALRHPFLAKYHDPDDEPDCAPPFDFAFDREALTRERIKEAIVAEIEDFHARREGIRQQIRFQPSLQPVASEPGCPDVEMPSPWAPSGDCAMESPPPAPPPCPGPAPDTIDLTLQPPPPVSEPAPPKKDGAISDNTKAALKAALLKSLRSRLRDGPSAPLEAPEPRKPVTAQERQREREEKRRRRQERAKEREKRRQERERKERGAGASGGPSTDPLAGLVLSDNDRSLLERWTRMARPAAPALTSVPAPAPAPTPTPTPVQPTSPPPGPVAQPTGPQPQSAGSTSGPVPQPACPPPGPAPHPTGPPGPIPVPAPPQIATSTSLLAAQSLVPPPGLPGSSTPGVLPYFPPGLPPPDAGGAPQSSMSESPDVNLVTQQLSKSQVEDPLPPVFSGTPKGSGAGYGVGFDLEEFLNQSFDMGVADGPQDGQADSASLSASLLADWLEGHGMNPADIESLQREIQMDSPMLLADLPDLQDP
The next test deals with F380Y. Put plainly: BK channel mutant inhibitors and activators – cell-based, U2OS BacMam, thallium flux, beta subunits, selectivity assay, profiling panel (AID 1259406).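 Note: initial slope of Thallos dye fluorescence rise after thallium is added; log ratio against the mean of 0.3% DMSO vehicle wells on the same plate.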 The note with it: U2OS BacMam BK variants, at 30 µM.
Another test has as its system F380Y/beta1. The test is described as above. The note with it: U2OS BacMam BK variants, at 30 µM.
Another test relates to F380Y/beta2Delta. The description is as above. Particulars: U2OS BacMam BK variants, at 30 µM.
In another test the test system is F380Y/beta4. Described as above. The note with it: U2OS BacMam BK variants, at 30 µM.
Test [15] has as its target Calcium-activated potassium channel subunit alpha-1 (Homo sapiens) + Leucine-rich repeat-containing protein 26 (Homo sapiens) (UniProt Q12791+Q2I0M4). The description is as above. Particulars: U2OS BacMam BK variants, F380Y/Slo1WT/gamma1, at 30 µM.
[16] abbreviates: measured here: epithelial PC-3E GFP cell survival.
The mark [17] stands for this setting: measured here: mesenchymal TEM4-18 mCherry cell survival.
Where [18] appears, read: MELAS cybrid survival, CellTiter-Glo 48 h, stronger effect = higher value.
Setting [19] is: Rieske KO mouse fibroblast survival, CellTiter-Glo 72 h.

Where “and” joins values, the source holds several entries; their conditions need not be identical. Equal entries are not always repeated. Calls of active or inactive are those of the source.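 Rule for the calls, unless noted: active = thallium flux through the channel raised or lowered by more than 3 SD from vehicle-only wells, actives on both sides; inactive = the rest.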

A word on the inhibition: it is how much of the control response was suppressed.

Chain of Calcium-activated potassium channel subunit alpha-1 (Homo sapiens) + Leucine-rich repeat-containing protein 26 (Homo sapiens) (Q2I0M4 whole entry, looked up, one chain of several): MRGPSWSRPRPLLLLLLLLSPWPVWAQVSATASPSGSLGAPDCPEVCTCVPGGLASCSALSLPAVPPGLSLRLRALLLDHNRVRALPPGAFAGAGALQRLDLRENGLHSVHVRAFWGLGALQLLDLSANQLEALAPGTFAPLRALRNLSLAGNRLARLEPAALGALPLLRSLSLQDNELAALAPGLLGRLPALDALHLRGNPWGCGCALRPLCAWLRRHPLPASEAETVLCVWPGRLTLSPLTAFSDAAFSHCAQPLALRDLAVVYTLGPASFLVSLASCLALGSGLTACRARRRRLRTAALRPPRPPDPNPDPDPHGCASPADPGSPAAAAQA
Chain of 6-phosphogluconate dehydrogenase, decarboxylating (Homo sapiens) (P52209 whole entry, looked up): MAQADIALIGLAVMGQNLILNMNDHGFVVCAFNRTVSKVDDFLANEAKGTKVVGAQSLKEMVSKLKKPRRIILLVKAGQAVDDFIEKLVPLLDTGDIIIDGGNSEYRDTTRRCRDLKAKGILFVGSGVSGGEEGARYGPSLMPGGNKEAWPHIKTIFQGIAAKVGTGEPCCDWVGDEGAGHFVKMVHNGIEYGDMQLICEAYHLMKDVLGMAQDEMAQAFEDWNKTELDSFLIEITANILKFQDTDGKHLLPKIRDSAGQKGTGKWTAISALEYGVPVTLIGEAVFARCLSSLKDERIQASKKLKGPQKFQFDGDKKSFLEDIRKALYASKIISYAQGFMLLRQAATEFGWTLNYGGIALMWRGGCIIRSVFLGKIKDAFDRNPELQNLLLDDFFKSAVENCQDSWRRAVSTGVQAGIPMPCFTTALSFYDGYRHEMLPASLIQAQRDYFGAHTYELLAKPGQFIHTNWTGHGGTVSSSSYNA

In the case of `CC(=O)CCCCn1c(=O)c2c(ncn2C)n(C)c1=O`, the nuclear beta-catenin stimulation in [1] (at 10 µM) is 0.1% (inactive); in [1] (stimulation, at 2 µM), -0.8%. For the same compound, in [2], the insulin secretion stimulation was -1.6% (inactive). Further, the viability decrease in test [3] is 2.8% (inactive). The tube area decrease in test [4] is -8.3% (inactive). Also, in test [5], the GLP1 secretion stimulation is 1.9% (inactive). Also, the inhibition of viability in [6] is -8.4% (inactive). Moreover, the figures for the viability decrease (inhibition) in test [7] and in [8] were 52.4% (active) and 10.8% (inactive), respectively. Moreover, the inhibition in test [9] was 4.74% (inactive). The mean signal in [10] was 250 (inactive). In addition, in test [11], the red/green cell ratio (normalised) is 1.09 (inactive). In addition, the values for the normalised cell number in [11] (setting [16]) and in [11] (setting [17]) were 1.25 and 1.37, respectively. The z-score in test [12] (setting [18]) was 0.897 (inactive) and 0.351 (inactive); in test [12] (setting [19]) it was 0.0131 and -0.0411. For the same compound, the remaining NAD in [13] is 10 nM (inactive). In addition, the luciferase signal in test [14] was 88 AU (inactive). The log fold change Tl+ flux in the test on F380Y is 0.00269 (inactive); with F380Y/beta1, -0.00172 (inactive); with F380Y/beta2Delta it was -0.0305 (inactive); in the test on F380Y/beta4 it was 0.0281 (inactive); in test [15] it was -0.00624 (inactive).

On to `Nc1ccc(S(=O)(=O)c2ccc(N)cc2)cc1`, for which the nuclear beta-catenin stimulation in test [1] (at 10 µM) was -0.7% (inactive); in test [1] (stimulation, at 2 µM), -0.4%. In addition, the insulin secretion stimulation in [2] is -2.3% (inactive). For the same compound, the viability decrease in test [3] was -8.05% (inactive). In addition, in [4], the tube area decrease is 8.8% (inactive). The GLP1 secretion stimulation in test [5] was -1.2% (inactive). Moreover, the inhibition of viability in test [6] was 1.3% (inactive). The viability decrease (inhibition) in test [7] was 59.5% (active); in test [8] it was 7.95% (inactive). Further, the inhibition in [9] was 14.4% (inactive). The mean signal in test [10] was 228 (inactive). Moreover, in test [11], the red/green cell ratio (normalised) was 1.31 (inactive). The values for the normalised cell number in test [11] (setting [16]) and in test [11] (setting [17]) were 1.14 and 1.49, respectively. For the same compound, the z-score in test [12] (setting [18]) was 0.848 (inactive); in test [12] (setting [19]), 0.158. The remaining NAD in test [13] is 10 nM (inactive). The luciferase signal in test [14] was 32 AU (inactive). Moreover, the log fold change Tl+ flux is 0.0363 (inactive) in the test on F380Y; -0.00845 (inactive) in the test on F380Y/beta1; 0.0421 (inactive) with F380Y/beta2Delta; 0.0288 (inactive) with F380Y/beta4; -0.0163 (inactive) in test [15].

`CN(C)CCC=C1c2ccccc2CCc2ccccc21`: the nuclear beta-catenin stimulation is -0.4% (inactive) in test [1] (at 10 µM) and 1.1% in test [1] (stimulation, at 2 µM). For the same compound, the insulin secretion stimulation in test [2] is 41.5% (active). For the same compound, in [3], the viability decrease was -59% (inactive). The tube area decrease in [4] is 25% (inactive). Moreover, the GLP1 secretion stimulation in [5] is 5% (inactive). Further, in test [6], the inhibition of viability is 21.5% (inactive). Further, the viability decrease (inhibition) in test [7] is 72.1% (active); in test [8], -1.8% (inactive). Also, the inhibition in test [9] was 6.7% (inactive). In addition, the mean signal in test [10] is 243 (inactive). Also, the red/green cell ratio (normalised) in [11] was 1 (inactive). In addition, the normalised cell number in test [11] (setting [16]) and in test [11] (setting [17]) was 1.31 each time. Also, the z-score in test [12] (setting [18]) is -0.201 (inactive) and -0.81 (inactive); in test [12] (setting [19]), -0.129 and 0.0803. For the same compound, the remaining NAD in [13] was 10 nM (inactive). Also, the luciferase signal in test [14] was 36 AU (inactive). Further, the log fold change Tl+ flux is 0.184 (active) in the test with F380Y; 0.103 (inactive) in the test with F380Y/beta1; 0.179 (active) in the test with F380Y/beta2Delta; 0.189 (active) in the test with F380Y/beta4; 0.0267 (inactive) in test [15].
